# Only some compounds are listed: those with a hit (about 12% of all), similar ones and a draw of the others.
# PLK1 PBD inh: PLK1 (human) polo-box domain binding inhibition; P53350; Plk1 PBD binding of FITC phosphopeptide, fluorescence polarization; Potency, µM, for the others: max response, negative = inhibition, hits mostly inhibitors; hit rate 2.8% among 360,000; AID 720504; note: potency is the fitted concentration of half-maximal effect; series mostly up to about 57 µM; % is set by controls: 0 for no effect and ±100 for the full control effect; nearly all actives have a fitted effect of over 65% in size
# BAZ2B inh: inhibitors of human BAZ2B bromodomain; AlphaScreen BAZ2B-H3K14Ac peptide displacement; Potency, µM (top dose mostly 114 µM), for inactives: top-dose activity change, negative = inhibition, usual class: inhibitors; hit rate 4.4% among 360,000; note: potency is the fitted concentration of half-maximal effect; % is set by controls: 0 for no effect and ±100 for the full control effect; nearly all actives have a fitted effect of over 60% in size
#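 Inhibition is scored as reduced AlphaScreen emission. The BAZ2B/b-H3(5-23)K14Ac complex (50 nM each) in PBS pH 7.4, 0.01% Tween-20 meets compound (up to 110 uM) for 30 min at RT before bead addition.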
# JMJD2A Tudor inh: blocks the human JMJD2A Tudor domain; Potency, µM (highest dose often 114 µM), without a hit: at the highest dose activity change, negative = inhibition, actives largely listed as inhibitors; AID 504339; hit rate 4.4% among 390,000; AlphaScreen JMJD2A-Tudor / H3K4me3 peptide binding; note: potency is the fitted concentration of half-maximal effect; % is set by controls: 0 for no effect and ±100 for the full control effect; nearly all actives have a fitted effect of over 50% in size
# PI5P4K alpha inh: PI5P4K alpha (human) kinase inhibition; P48426; PI5P4Kalpha enzyme, ADP-Glo luminescence, 60 min; hits give low values; max response, %; hit rate 1.2% among 330,000; AID 652105; active = max response of -50% or lower; inconclusive = between -30% and -50%; inactive = -30% or higher; note: value at the top dose of about 77 µM; % is set by controls: 0 for no effect and ±100 for the full control effect
#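 Controls without substrate or without enzyme flank wells where PI5P4Kalpha converts substrate using 5 microM ATP (final). Incubation lasts 60 minutes at room temperature; ADP formed is read by ADP-Glo luminescence.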
# G9a inh: inhibitors of human histone lysine methyltransferase G9a; Q96KQ7; AID 504332; G9a H3K9 monomethylation, AlphaScreen, 2 h; Potency, µM (titrated, usually from 102 µM), for the others: at the highest dose activity, negative = inhibition, hits mostly inhibitors; hit rate 8.8% among 350,000; note: potency is the fitted concentration of half-maximal effect; % is set by controls: 0 for no effect and ±100 for the full control effect; nearly all actives have a fitted effect of over 75% in size
#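 AlphaScreen read-out: biotin-H3K9 peptide (500 nM) methylation by 20 nM enzyme with 20 uM SAM, 2 h at room temperature after 15 min compound preincubation; anti-monomethyl H3K9 antibody plus donor/acceptor beads, 10 min dark.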
# HP1b binding inh: inhibitors of HP1-beta chromodomain binding to methylated histone tails; P83916; AlphaScreen HP1-beta / biotin-H3K9me3 peptide binding; hit rate 0.56% among 390,000; Potency, µM (titrated, usually from 114 µM), for inactives: top-dose activity change, negative = inhibition, most hits filed as inhibitors; note: potency is the fitted concentration of half-maximal effect; nearly all actives have a fitted effect of over 70% in size
#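 Compound inhibition of the preformed complex between 50 nM HP1-beta and 50 nM biotinylated H3K9me3 peptide was read by AlphaScreen. Buffer was PBS pH 7.4 with 0.01% Tween-20. Incubations ran 30 min at room temperature, with 10 ug/mL donor/acceptor beads.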
# Numbers without * were called inactive; ? = inconclusive; . = no result shown; [ ] = another dose, or the depositor's remark. Unless noted, calls come from the whole dose curve; as a rule, active = well fitted curve in the direction sought with a large enough effect; inconclusive = small, poorly fitted or top-dose-only effect, or another doubt; inactive = no such curve, though single readings can be large; an effect the other way counts as inactive or inconclusive.
SMILES,PLK1 PBD inh,BAZ2B inh,JMJD2A Tudor inh,PI5P4K alpha inh,G9a inh,HP1b binding inh
Cc1cc(C)cc(C(=O)NCC(=O)OCC(=O)N2CCCC2)c1,1%,.,.,-8,.,.
COc1ccc(Cn2nnnc2CN(Cc2cc3ccc(C)cc3[nH]c2=O)C2CCCC2)cc1,0%,3%,-26%,.,35µM*,10%
O=C1CC(N2CCC(c3nc4ccccc4[nH]3)CC2)C(=O)N1c1ccccc1F (stereo unspecified),?,-22%,-19%,-23,35µM*,-4%
O=C1CCc2cc(S(=O)(=O)Nc3ccc4ncccc4c3)ccc2N1,.,.,-16%,.,.,.
CCN1CCN(CCNC(=O)Nc2ccc([N+](=O)[O-])cc2)CC1,2%,-6%,8%,1,-42%,28%
O=[N+]([O-])c1cc([N+](=O)[O-])c(Oc2cc(F)cc(F)c2)cc1NN1CCCCC1,27µM*,-1%,?,-1,16%[2.33 µM],6%
Cc1ccccc1OCCn1c(=S)[nH]c2ccccc21,-22%,-31%,-31%,2,40µM*,29%
CCn1cc(C(=O)NCCCN(C)C)c(=O)c2cc(F)c(N3CCN(C)CC3)cc21,-4%,2%,-8%,-6,35µM*,30%
CC(=O)N1CCc2c(sc3c2c(=O)n(-c2cccc(Cl)c2)c(=O)n3Cc2ccc(F)cc2Cl)C1,.,-22%,-27%,.,-18%[59 µM],13%
CC1=NN=C(c2ccccc2)C(c2c[nH]c3ccccc23)N1O (stereo unspecified),-13%,-10%,-19%,2,?,-10%
COc1ccc(CN2CC[C@H]3C=CC[C@@H](C(=O)NCCc4ccccc4)[C@H]3C2=O)cc1OC,-12%,.,-4%,-1,.,20%
CN1CCc2cc(Cl)c(O)cc2[C@@H](c2ccccc2)C1,-4%,-8%,-18%,0,-32%[59 µM],4%
CC(C)=CCC/C(C)=C/C=C/C(C)=C/C=C/C(C)=C/C=C/C=C(C)/C=C/C=C(C)/C=C/C=C(\C)CCC=C(C)C,.,.,.,.,20µM*,.
CCNC(=O)N1c2ccc(OC)cc2C(C)=CC1(C)C,-9%,?,-31%,.,50µM*,-3%
O=C(c1ccccc1F)N1CCN(c2cnn(-c3cccc(Cl)c3)c(=O)c2Cl)CC1,27µM*,7%,-10%[11.4 µM],-12,0%,-9%
C#CCOCCOCCOCCNc1nc(N2CCN(C(=O)[C@H](C(C)C)n3cc(CCO)nn3)CC2)nc(N2CCN(C(=O)[C@H](Cc3ccc(O)cc3)n3cc(CCO)nn3)CC2)n1,-1%,.,-18%,2,.,35%
Cc1c(/C(O)=C2/C(=O)C(=O)N(Cc3cccnc3)C2c2cccs2)cnn1-c1ccccc1 (stereo unspecified),-6%,-31%,-25%,0,?,17%
COc1ccc(-n2c(SCC(=O)NCC3CCCO3)nc3ccccc3c2=O)cc1Cl (stereo unspecified),-1%,.,.,0,.,.
NNc1cc(C(=O)O)ccc1Cl,?,?,25µM*,14,.,?
Cc1ccc2sc(N(CCCN(C)C)C(=O)CN3C(=O)c4ccccc4C3=O)nc2c1C,-14%,.,-36%,0,50µM*,-13%
CCN1C(=O)CSC1=Nc1cccc(C(=O)O)c1,-4%,7%,-7%,-4,-8%[0.501 µM],57%
Cc1nc2scc(C)n2c(=O)c1S(=O)(=O)Nc1ccc(N2CCOCC2)c(Cl)c1,27µM*,-25%,?,-2,7%[59 µM],-15%
C[C@@H]1C[C@H](OC(=O)[C@@H](O)c2ccccc2)CC(C)(C)N1C,.,.,.,.,9%[21.5 µM],.
Cc1ccc(S(=O)(=O)N2CCN(C(=O)COC(=O)CNC(=O)c3ccccc3)CC2)c(C)c1,-4%,4%,-16%,-1,-22%,10%
COc1c(F)c(F)cc2c(=O)c(C(=O)O)cn(C3CC3)c12,-14%,?,28µM*,2,6%,-1%
CCOc1ccc(CCNC(=O)CCC(=O)Nc2ccc3nc(N4CCN(C)CC4)cc(C)c3c2)cc1OCC,?,-36%,-3%[11.4 µM],2,4%[59 µM],6%
CN(Cc1ccccc1)C(=O)COC(=O)c1cncc(Br)c1,-5%,6%,-11%,1,9%,39%
O=C(NC(=S)Nc1cccc2cnccc12)c1ccccc1,-1%,0%,-9%,0,40µM*,39%
CC(=O)Oc1ccc(NC(=O)Cc2ccccc2)c(C(=O)O)c1,3%,?,-6%,-14,71µM*,47%
S=C(NC1CCCCC1)N1CCc2[nH]c3ccccc3c2C1,-8%,-8%,-19%,5,24%[12.7 µM],1%

# Bioassay records as filed in PubChem BioAssay.
